# The source made the active and inactive calls.
# What was measured:
# [1] = system: PRMT1 (protein arginine N-methyltransferase 1); assay: PRMT1 binders on small-molecule microarrays, primary screen, biochemical, small-molecule microarray, 635 nm fluorescence (AID 1088); conditions: small-molecule microarray binding, higher = more signal;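 also: binding of Prmt1 protein to compounds spotted on small-molecule microarray slides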
# [2] = yeast growth modulation, basal conditions, primary screen, YJM789 clinical isolate, OD600, 24 h (AID 1089);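 also: growth of clinical yeast isolate S. cerevisiae YJM 789 seeded 1000 cells per well; test concentration not given here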; conditions: S. cerevisiae YJM789 growth, higher = more signal, called active from +8 up or from −8 down
# [3] = fission yeast growth modulation, primary screen, strain 972, OD600, 24 h, no modulator (AID 1090);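 also: basal condition with compound alone and no growth modifier present; test concentration not given here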; conditions: S. pombe 972 growth, higher = more signal, called active from +8 up or from −8 down
# [4] = S. cerevisiae growth modulation with rapamycin, primary screen, strain BY4716, OD600, 96 h (AID 1091); conditions: higher = more signal, called active from +8 up or from −8 down; also: test concentration not given here
# [5] = target: Torsin-1A-interacting protein 2 (Homo sapiens) (UniProt Q8NFQ8); assay: LULL1 binders on small-molecule microarray, primary screen, cell lysate, human LULL1 lysate, 635/667 nm fluorescence (AID 1092); conditions: hLULL1 lysate binding, 635 nm fluorescence, higher = more signal;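 also: probe is lysate of COS7 cells overexpressing human LULL1; score merges per-feature 667 nm fluorescence with signal-to-noise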
# Torsin-1A-interacting protein 2 (Homo sapiens), sequence (Q8NFQ8 whole entry, looked up): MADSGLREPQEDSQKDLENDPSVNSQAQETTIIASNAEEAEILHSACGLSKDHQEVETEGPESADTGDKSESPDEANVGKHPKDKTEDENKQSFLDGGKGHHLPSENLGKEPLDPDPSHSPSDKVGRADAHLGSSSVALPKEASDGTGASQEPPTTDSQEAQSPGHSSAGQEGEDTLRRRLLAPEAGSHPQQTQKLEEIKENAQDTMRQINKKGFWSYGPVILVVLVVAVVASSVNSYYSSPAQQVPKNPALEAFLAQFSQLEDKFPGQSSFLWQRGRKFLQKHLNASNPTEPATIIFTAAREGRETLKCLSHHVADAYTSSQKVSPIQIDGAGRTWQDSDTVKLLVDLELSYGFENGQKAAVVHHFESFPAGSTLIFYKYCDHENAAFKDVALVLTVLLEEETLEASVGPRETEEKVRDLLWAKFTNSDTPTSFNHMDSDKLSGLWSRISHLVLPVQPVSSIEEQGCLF
# [6] = E. coli growth modulation, two-sided OD650, primary screen, E. coli filamentation project, strain DRC41, 24 h (AID 1093); conditions: OD650, 24 h, higher = more signal, called active from +8 up or from −8 down;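 also: MC1000 strain lacking acrAB efflux and sulA so SOS filamentation is blocked; test concentration not given here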
# [7] = small-molecule microarray binders of probe aLefty2, primary screen, biochemical, biotinylated probe, 635/667 nm fluorescence (AID 1094); conditions: higher = more signal;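 also: score merges spot fluorescence near 667 nm with spot signal-to-noise ratio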
# [8] = system: Noggin (protein binding on small-molecule microarray); assay: Noggin binders on small-molecule microarray, primary screen, biochemical, 635/667 nm fluorescence (AID 1095); conditions: 635 nm fluorescence, higher = more signal;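 also: score merges 667 nm feature fluorescence with signal to noise over triplicate slides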
# [9] = target: Neurogenic locus notch homolog protein 3 (Homo sapiens) (UniProt Q9UM47); assay: NOTCH3 binders on small-molecule microarray, primary screen, biochemical, 635/667 nm fluorescence (AID 1096); conditions: NOTCH3 binding, 635 nm fluorescence, higher = more signal
# Neurogenic locus notch homolog protein 3 (Homo sapiens), sequence (Q9UM47 whole entry, looked up): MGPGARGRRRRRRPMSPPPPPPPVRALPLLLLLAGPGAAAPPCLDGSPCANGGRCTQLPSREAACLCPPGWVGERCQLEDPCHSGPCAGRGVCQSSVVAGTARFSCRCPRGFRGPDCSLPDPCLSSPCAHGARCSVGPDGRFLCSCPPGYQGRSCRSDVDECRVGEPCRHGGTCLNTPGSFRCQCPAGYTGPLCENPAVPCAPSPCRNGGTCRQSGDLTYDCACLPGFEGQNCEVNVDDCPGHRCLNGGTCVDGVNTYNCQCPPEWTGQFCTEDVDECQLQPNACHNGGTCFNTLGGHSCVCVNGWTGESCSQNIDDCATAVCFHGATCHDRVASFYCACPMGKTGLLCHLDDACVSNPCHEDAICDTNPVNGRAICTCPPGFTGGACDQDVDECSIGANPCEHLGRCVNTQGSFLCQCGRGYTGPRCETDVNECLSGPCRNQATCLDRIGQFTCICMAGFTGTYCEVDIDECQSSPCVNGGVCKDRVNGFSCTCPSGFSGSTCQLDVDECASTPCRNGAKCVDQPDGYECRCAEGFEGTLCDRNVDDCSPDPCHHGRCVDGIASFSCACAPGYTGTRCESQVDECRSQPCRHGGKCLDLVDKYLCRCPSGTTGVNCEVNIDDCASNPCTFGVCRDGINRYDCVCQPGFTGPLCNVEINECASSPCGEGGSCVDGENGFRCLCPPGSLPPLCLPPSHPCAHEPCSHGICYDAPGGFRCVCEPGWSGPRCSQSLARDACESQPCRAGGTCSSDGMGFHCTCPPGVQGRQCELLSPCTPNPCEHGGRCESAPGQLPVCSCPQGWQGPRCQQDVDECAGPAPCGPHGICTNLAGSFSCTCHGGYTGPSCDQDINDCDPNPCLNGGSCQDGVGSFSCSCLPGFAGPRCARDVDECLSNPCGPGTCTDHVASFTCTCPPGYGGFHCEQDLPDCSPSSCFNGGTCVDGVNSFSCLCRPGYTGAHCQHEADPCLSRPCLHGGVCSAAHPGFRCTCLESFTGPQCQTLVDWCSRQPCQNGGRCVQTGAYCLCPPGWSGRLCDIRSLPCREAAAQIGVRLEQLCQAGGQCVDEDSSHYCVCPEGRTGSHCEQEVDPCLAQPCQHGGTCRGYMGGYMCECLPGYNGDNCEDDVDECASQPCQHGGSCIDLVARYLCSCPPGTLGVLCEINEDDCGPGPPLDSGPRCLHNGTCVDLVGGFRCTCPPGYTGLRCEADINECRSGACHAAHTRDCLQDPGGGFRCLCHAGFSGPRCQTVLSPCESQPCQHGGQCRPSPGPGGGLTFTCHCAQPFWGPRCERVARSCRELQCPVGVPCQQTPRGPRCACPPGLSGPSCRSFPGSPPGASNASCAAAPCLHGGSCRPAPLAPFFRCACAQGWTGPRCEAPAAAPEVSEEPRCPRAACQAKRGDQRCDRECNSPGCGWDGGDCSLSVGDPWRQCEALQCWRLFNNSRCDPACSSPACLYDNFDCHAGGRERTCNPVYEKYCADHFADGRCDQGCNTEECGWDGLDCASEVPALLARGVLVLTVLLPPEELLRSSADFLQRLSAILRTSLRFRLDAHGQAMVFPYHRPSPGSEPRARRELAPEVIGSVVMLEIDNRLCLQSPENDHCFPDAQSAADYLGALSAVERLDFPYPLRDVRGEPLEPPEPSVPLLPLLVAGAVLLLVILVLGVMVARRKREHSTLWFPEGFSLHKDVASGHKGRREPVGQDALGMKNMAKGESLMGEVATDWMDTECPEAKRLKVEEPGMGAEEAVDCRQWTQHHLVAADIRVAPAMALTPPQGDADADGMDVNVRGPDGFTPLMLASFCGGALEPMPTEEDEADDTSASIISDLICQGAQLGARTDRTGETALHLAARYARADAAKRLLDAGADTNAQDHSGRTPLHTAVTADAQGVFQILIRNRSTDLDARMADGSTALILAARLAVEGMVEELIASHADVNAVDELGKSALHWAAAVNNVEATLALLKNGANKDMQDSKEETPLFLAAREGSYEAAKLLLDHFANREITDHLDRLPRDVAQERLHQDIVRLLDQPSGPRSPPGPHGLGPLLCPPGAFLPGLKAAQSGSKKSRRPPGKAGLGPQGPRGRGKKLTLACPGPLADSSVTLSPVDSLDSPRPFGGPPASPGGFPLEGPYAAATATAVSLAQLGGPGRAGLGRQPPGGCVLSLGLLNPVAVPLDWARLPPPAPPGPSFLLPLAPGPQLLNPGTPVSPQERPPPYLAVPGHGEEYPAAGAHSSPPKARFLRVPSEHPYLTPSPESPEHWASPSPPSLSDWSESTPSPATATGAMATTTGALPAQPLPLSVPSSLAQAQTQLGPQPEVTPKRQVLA
# [10] = small-molecule microarray binders of probe aEGFR, primary screen, biochemical, biotinylated probe, 635/667 nm fluorescence (AID 1097); conditions: higher = more signal;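 also: probe is a biotinylated anti-EGFR antibody binding compounds printed on slides; score combines fluorescence near 667 nm and signal to noise of each spot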
# [11] = system: Plasmodium falciparum Sir2 (PF13_0152, Sir2A); assay: pfSir2 binders on small-molecule microarrays, primary screen, biochemical, small-molecule microarray, 635 nm fluorescence (AID 1098); conditions: small-molecule microarray binding, fluorescence 635 nm; higher = more signal;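 also: score merges spot fluorescence intensity with its signal-to-noise ratio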
# [12] = small-molecule microarray binders of probe aDKK1, primary screen, biochemical, biotinylated probe, 635/667 nm fluorescence (AID 1099); conditions: higher = more signal;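 also: score merges 667nm spot fluorescence with signal to noise across triplicate slides; reference of the scale not given here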
# [13] = small-molecule microarray binders of probe aCHRDL2, primary screen, biochemical, biotinylated probe, 635/667 nm fluorescence (AID 1100); conditions: higher = more signal
# [14] = splicing luciferase reporter signal modulators, primary screen, spliceosome inhibition project, cell-based, HEK293, splice +/- reporter (AID 1101); conditions: luminescence, 24 h, higher = more signal, called active from +8 up or from −8 down;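 also: HEK293 cells carrying a splicing-competent luciferase reporter gene; test concentration not given here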
# [15] = target: Fibroblast growth factor 10 (Homo sapiens) (UniProt O15520); assay: FGF10 binders on small-molecule microarrays, primary screen, biochemical, small-molecule microarray, 635 nm fluorescence (AID 1102); conditions: FGF10 binding, fluorescence 635 nm, higher = more signal
# Fibroblast growth factor 10 (Homo sapiens), sequence (O15520 whole entry, looked up): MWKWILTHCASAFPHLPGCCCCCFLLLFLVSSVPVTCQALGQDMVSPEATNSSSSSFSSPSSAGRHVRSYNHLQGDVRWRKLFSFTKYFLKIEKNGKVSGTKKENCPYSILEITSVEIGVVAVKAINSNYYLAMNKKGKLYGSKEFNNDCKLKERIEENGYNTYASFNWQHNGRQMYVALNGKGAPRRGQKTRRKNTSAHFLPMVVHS
# [16] = system: glycogen synthase kinase-3 (GSK3A per assay name; protocol says GSK3B); assay: GSK3 binders on small-molecule microarrays, primary screen, biochemical, small-molecule microarray, 635 nm fluorescence, GSK3A (AID 1103); conditions: small-molecule microarray binding, fluorescence 635 nm; higher = more signal; also: the record names both GSK3A and GSK3B
# [17] = target: Epidermal growth factor receptor (Homo sapiens) (UniProt P00533); assay: EGFR binders on small-molecule microarrays, primary screen, biochemical, small-molecule microarray, 635 nm fluorescence (AID 1104); conditions: EGFR binding, higher = more signal;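 also: score merges 667 nm emission intensity with spot signal to noise over triplicate slides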
# Epidermal growth factor receptor (Homo sapiens), sequence (P00533 whole entry, looked up): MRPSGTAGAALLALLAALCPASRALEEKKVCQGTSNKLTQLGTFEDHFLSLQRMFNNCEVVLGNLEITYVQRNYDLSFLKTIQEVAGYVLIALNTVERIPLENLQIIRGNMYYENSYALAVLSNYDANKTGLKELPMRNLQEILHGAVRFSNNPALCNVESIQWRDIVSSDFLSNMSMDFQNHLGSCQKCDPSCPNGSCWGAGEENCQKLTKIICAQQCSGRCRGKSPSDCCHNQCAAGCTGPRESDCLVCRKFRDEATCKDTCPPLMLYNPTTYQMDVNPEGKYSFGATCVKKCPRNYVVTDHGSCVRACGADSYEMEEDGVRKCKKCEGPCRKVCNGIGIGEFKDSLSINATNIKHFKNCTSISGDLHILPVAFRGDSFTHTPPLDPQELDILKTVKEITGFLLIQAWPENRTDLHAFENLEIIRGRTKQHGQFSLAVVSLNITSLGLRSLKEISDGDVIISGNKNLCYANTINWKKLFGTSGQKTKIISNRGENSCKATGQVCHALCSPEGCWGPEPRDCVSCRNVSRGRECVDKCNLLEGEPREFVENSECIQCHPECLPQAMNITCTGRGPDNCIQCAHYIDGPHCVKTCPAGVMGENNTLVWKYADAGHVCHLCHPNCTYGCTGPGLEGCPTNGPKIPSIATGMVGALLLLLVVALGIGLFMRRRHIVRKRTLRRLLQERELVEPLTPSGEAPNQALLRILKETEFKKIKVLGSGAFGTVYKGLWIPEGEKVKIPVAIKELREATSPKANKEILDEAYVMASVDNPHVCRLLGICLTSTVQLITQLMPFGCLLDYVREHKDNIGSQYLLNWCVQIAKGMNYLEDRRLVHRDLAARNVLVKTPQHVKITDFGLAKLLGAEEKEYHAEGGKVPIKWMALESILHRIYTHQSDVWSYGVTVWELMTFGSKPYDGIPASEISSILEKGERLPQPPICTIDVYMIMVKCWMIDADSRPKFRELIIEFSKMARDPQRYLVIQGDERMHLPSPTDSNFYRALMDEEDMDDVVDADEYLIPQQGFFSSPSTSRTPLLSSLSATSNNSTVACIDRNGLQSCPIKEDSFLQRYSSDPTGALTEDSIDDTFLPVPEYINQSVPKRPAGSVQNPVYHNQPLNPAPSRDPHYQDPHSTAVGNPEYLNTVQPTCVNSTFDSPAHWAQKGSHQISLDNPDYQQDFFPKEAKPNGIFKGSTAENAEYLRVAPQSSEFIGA
# [18] = target: Follistatin-related protein 3 (Homo sapiens) (UniProt O95633); assay: FSTL3 binders on small-molecule microarrays, primary screen, biochemical, small-molecule microarray, 635 nm fluorescence (AID 1105); conditions: FSTL3 binding, higher = more signal;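 also: score merges emission near 667 nm and signal to noise per printed spot across three slides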
# Follistatin-related protein 3 (Homo sapiens), sequence (O95633 whole entry, looked up): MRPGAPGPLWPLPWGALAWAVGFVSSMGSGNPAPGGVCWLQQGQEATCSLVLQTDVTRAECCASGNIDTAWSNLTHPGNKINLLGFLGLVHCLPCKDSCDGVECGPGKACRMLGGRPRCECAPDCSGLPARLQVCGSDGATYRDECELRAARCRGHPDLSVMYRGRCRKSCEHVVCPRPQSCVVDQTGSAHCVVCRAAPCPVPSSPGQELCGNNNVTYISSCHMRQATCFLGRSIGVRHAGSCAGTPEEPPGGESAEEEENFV
# [19] = target: Dickkopf-related protein 1 (Homo sapiens) (UniProt O94907); assay: DKK1 binders on small-molecule microarrays, primary screen, biochemical, small-molecule microarray, 635 nm fluorescence scan (AID 1106); conditions: DKK1 binding, higher = more signal;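 also: score merges emission near 667 nm with signal to noise over three replicate slides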
# Dickkopf-related protein 1 (Homo sapiens), sequence (O94907 whole entry, looked up): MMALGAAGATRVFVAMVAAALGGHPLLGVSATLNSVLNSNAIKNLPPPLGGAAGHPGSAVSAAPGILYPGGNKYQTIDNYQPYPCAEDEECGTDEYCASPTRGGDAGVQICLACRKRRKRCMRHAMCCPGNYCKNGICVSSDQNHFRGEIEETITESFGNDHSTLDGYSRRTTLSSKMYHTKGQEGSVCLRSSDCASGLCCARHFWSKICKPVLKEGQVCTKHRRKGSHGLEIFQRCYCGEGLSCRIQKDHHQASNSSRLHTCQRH
# [20] = system: Inhibin beta A chain (activin A); assay: INHBA (activin A) binders on microarrays, primary screen, biochemical, small-molecule microarray, 635 nm fluorescence scan (AID 1107); conditions: small-molecule microarray binding, higher = more signal;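 also: mouse activin A protein probed at 4.33 µg/mL on printed slides; score merges bound-protein fluorescence near 667 nm with spot signal-to-noise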
Compound,composite z-score [1],z-score [2],z-score [3],z-score [4],composite z-score [5],z-score [6],composite z-score [7],composite z-score [8],composite z-score [9],composite z-score [10],composite z-score [11],composite z-score [12],composite z-score [13],z-score [14],composite z-score [15],composite z-score [16],composite z-score [17],composite z-score [18],composite z-score [19],composite z-score [20]
O=C1C2C=CC(C(O)C3CC=CCC3)N(n3cnnc3)C2C(=O)N1Cc1ccccc1 (stereo not given),1.07,-0.504 (inactive),0.196 (inactive),0.0633 (inactive),1.09,-1.09 (inactive),-0.223,-1.05,-0.686,-0.314,0.213,-0.3,0.348,0.276 (inactive),-0.644,-0.406,-1.64,-1,-0.746,0.672
Cc1ccc(N2C(=O)c3ccccc3[C@@H](C(=O)NC(C)C)[C@@H]2c2ccc(CO)cc2)nc1,0.528,-1.14 (inactive),-0.958 (inactive),-1.62 (inactive),3.07,-0.113 (inactive),-0.0336,-0.0751,-0.528,-0.115,1.87,0.167,0.61,0.245 (inactive),0.121,-0.0399,-0.416,-0.64,-0.32,0.726
Cc1ccc(S[C@]2(C(=O)NCc3ccccc3)CC(=O)N(Cc3cc(C(F)(F)F)cc(C(F)(F)F)c3)[C@@H]2c2ccc(CO)cc2)cc1,1.34,1.04 (inactive),-0.27 (inactive),0.521 (inactive),1.94,-0.764 (inactive),-0.225,0.0043,-0.132,-0.325,1.3,-0.614,-0.711,0.0364 (inactive),-0.431,-0.817,-0.662,-0.247,-0.422,0.283
CCOC1=C2C(c3ccc(C)cc3)N(S(=O)(=O)c3ccc(C)cc3)CC2n2c(=O)n(-c3ccccc3)c(=O)n2C1 (stereo not given),1.41,-0.281 (inactive),0.401 (inactive),1.73 (inactive),2.89,-0.278 (inactive),0.152,0.351,1.08,0.0201,0.818,0.579,0.5,-0.0374 (inactive),1.04,1.29,0.559,1.26,0.424,0.329

# Source: PubChem BioAssay
